Data from PubChem BioAssay (NCI).
This is part of a sample that, as a whole, favours compounds with a hit. Of some 83,000 tested, about 20% had one in any assay.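 Results are percent growth after 48 hours of single-concentration exposure. 100 means growth as in untreated cells, lower positive values show inhibition; negative values down to -100 show cell death.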 Activity calls are given as the source filed them. How the source made its calls: active means growth percent below 10; inactive means the rest.

Columns and labels:
Assay in all cases: NCI-60 one-dose screen, 48 h (100 = growth as untreated, 0 = no growth, -100 = all killed)
EKVX NSCLC = settings: 10 µM
SN12C renal = settings: 10 µM unless noted
UO-31 renal = settings: 10 µM unless noted
TK-10 renal = settings: 10 µM unless noted
ACHN renal = settings: 10 µM unless noted
A498 renal = settings: 10 µM unless noted
CCRF-CEM leukemia = settings: 10 µM
MOLT-4 leukemia = settings: 10 µM unless noted
SR leukemia = settings: 10 µM unless noted
RPMI-8226 leukemia = settings: 10 µM unless noted
OVCAR-8 ovarian = settings: 10 µM unless noted
OVCAR-5 ovarian = settings: 10 µM unless noted
OVCAR-4 ovarian = settings: 10 µM unless noted
SK-OV-3 ovarian = settings: 10 µM unless noted
IGROV1 ovarian = settings: 10 µM unless noted
OVCAR-3 ovarian = settings: 10 µM unless noted
HS 578T breast = settings: 10 µM unless noted
NCI/ADR-RES ovarian = settings: 10 µM unless noted
CAKI-1 renal = settings: 10 µM unless noted

Measured: growth

C/C=C/C/C=C/[C@H](C)C[C@H](O)[C@@H]1C[C@@H]2O[C@H]2/C=C/[C@H](O)[C@@H](O)/C=C/C[C@H](C)CC(=O)O1
inactive: EKVX NSCLC 121% | SN12C renal 79.1% | UO-31 renal 56.9% | TK-10 renal 42.8% | ACHN renal 77.5% | A498 renal 115% | CCRF-CEM leukemia 51.3% | MOLT-4 leukemia 81.5% | SR leukemia 69.9% | RPMI-8226 leukemia 42.8% | OVCAR-8 ovarian 63.7% | OVCAR-5 ovarian 93.4% | OVCAR-4 ovarian 88.9% | SK-OV-3 ovarian 102% | IGROV1 ovarian 78.9% | OVCAR-3 ovarian 84.9% | HS 578T breast 11% | NCI/ADR-RES ovarian 71.6%

CCCCCCNc1nc(N2CCOCC2)c2[nH]c(NCCCCCC)nc2n1
active: EKVX NSCLC -51.5% | SN12C renal -94.9% | UO-31 renal -81% | TK-10 renal -97.2% | ACHN renal -92.7% | CAKI-1 renal -63.8% | CCRF-CEM leukemia -32.3% | MOLT-4 leukemia -53.6% | RPMI-8226 leukemia -44.4% | OVCAR-8 ovarian -67.7% | OVCAR-5 ovarian -92% | OVCAR-4 ovarian -88.9% | SK-OV-3 ovarian -97.1% | IGROV1 ovarian -55.4% | OVCAR-3 ovarian -98.1% | NCI/ADR-RES ovarian -98%

O=C(CN1CCN(c2cccc(Cl)c2)CC1)N1CCN(c2nnc(-c3ccc(Cl)cc3)c(-c3ccc(Cl)cc3)n2)CC1
active: RPMI-8226 leukemia -33.5%
inactive: EKVX NSCLC 59% | SN12C renal 75.7% | TK-10 renal 90.2% | ACHN renal 65.3% | CAKI-1 renal 105% | A498 renal 63.1% | CCRF-CEM leukemia 48.7% | MOLT-4 leukemia 36.4% | OVCAR-5 ovarian 96.3% | OVCAR-4 ovarian 76.8% | SK-OV-3 ovarian 105% | OVCAR-3 ovarian 72.6% | HS 578T breast 61.9% | NCI/ADR-RES ovarian 70.6%

COC(=O)CC(=O)C(=O)OC
inactive: SN12C renal 107% | UO-31 renal 91.4% | ACHN renal 100% | CAKI-1 renal 133% | A498 renal 113% | MOLT-4 leukemia 97.9% | SR leukemia 93.1% | RPMI-8226 leukemia 101% | OVCAR-8 ovarian 105% | OVCAR-5 ovarian 108% | OVCAR-4 ovarian 108% | SK-OV-3 ovarian 106% | IGROV1 ovarian 108% | OVCAR-3 ovarian 106% | HS 578T breast 105% | NCI/ADR-RES ovarian 106%

Cc1ccccc1-n1c(C)nc2cc(NC(=O)c3ccc(Cl)cc3)ccc2c1=O
inactive: EKVX NSCLC 51.5% | SN12C renal 68.6% | UO-31 renal 77.8% | ACHN renal 48.1% | CAKI-1 renal 58.8% | A498 renal 60.6% | CCRF-CEM leukemia 52.7% | MOLT-4 leukemia 71.7% | SR leukemia 73.7% | RPMI-8226 leukemia 44.6% | OVCAR-8 ovarian 84% | OVCAR-5 ovarian 75.9% | OVCAR-4 ovarian 30.1% | SK-OV-3 ovarian 83.2% | IGROV1 ovarian 78.6% | OVCAR-3 ovarian 58.9% | HS 578T breast 82.1% | NCI/ADR-RES ovarian 82.4%

CCCCCCCCc1ccc(CCC(N)(CO)CO)cc1
active: UO-31 renal -7.93% | ACHN renal -37.2% | CCRF-CEM leukemia -5.69% | MOLT-4 leukemia -28.3% | SR leukemia -32.8% | RPMI-8226 leukemia -23.2% | OVCAR-8 ovarian -68.6% | IGROV1 ovarian -37.9% | OVCAR-3 ovarian -47.9% | NCI/ADR-RES ovarian 9.65%
inactive: EKVX NSCLC 54.8% | TK-10 renal 16.6% | CAKI-1 renal 16.1% | A498 renal 90.1% | OVCAR-5 ovarian 56.8% | SK-OV-3 ovarian 83.6%

CCN(CC)CCNc1ncnc2c1cnn2-c1ccc(Cl)cc1
inactive: EKVX NSCLC 82.8% | SN12C renal 80.6% | TK-10 renal 118% | ACHN renal 92.6% | CAKI-1 renal 61.5% | A498 renal 73.1% | CCRF-CEM leukemia 50.8% | MOLT-4 leukemia 92.9% | RPMI-8226 leukemia 96.7% | OVCAR-5 ovarian 89.6% | OVCAR-4 ovarian 90.6% | SK-OV-3 ovarian 99.7% | OVCAR-3 ovarian 63.1% | HS 578T breast 77.5% | NCI/ADR-RES ovarian 91.4%

O=C(Nc1ccc(-n2cc(-c3ccncc3)c(-c3ccc(Cl)c(O)c3)n2)cc1)c1cc(Cl)cc(Cl)c1
inactive: EKVX NSCLC 75.7% | SN12C renal 70.2% | UO-31 renal 12.3% | TK-10 renal 61.3% | A498 renal 95.9% | MOLT-4 leukemia 24.3% | SR leukemia 15.8% | OVCAR-8 ovarian 58.5% | OVCAR-5 ovarian 64.6% | OVCAR-4 ovarian 91.8% | SK-OV-3 ovarian 54.9% | IGROV1 ovarian 63% | OVCAR-3 ovarian 85.6% | NCI/ADR-RES ovarian 54.1%
active: CAKI-1 renal -32.1% | HS 578T breast -14.5%

O=Nc1ccc(O)c2ccccc12
active: SN12C renal -50.1% | TK-10 renal 5.45% | CCRF-CEM leukemia 5.22% | RPMI-8226 leukemia -12.1% | OVCAR-8 ovarian 7.56% | OVCAR-5 ovarian 1.31% | OVCAR-4 ovarian -96.5% | OVCAR-3 ovarian -6.85% | NCI/ADR-RES ovarian -0.605%
inactive: EKVX NSCLC 32.7% | UO-31 renal 38% | ACHN renal 19.9% | CAKI-1 renal 14.1% | A498 renal 118% | MOLT-4 leukemia 59.3% | SK-OV-3 ovarian 99.9% | HS 578T breast 53.2%

CCCCn1c(Cc2ccc(OC)cc2)nc2cc(OC)c(OC)cc2c1=O
inactive: EKVX NSCLC 44.8% | SN12C renal 88.6% | UO-31 renal 74.7% | TK-10 renal 67.2% | ACHN renal 80.9% | A498 renal 62% | CCRF-CEM leukemia 53.1% | MOLT-4 leukemia 49.1% | RPMI-8226 leukemia 26.1% | OVCAR-8 ovarian 78.2% | OVCAR-5 ovarian 104% | OVCAR-4 ovarian 73.6% | SK-OV-3 ovarian 99.4% | IGROV1 ovarian 81.3% | OVCAR-3 ovarian 86.3% | HS 578T breast 94.5% | NCI/ADR-RES ovarian 72.5%
active: SR leukemia 2.75%

COc1cc(/C(=C2/O[C@@H]([C@H]3COC(C)(C)O3)[C@H]3OC(C)(C)O[C@@H]23)c2ccc3c(c2)OCO3)cc(OC)c1OC
inactive: EKVX NSCLC 74.3% | SN12C renal 59.9% | TK-10 renal 70.7% | ACHN renal 26.4% | CAKI-1 renal 68.6% | CCRF-CEM leukemia 93.1% | MOLT-4 leukemia 106% | SR leukemia 80.9% | RPMI-8226 leukemia 73.7% | OVCAR-5 ovarian 59.2% | OVCAR-4 ovarian 58.1% | SK-OV-3 ovarian 63.1% | OVCAR-3 ovarian 74.8% | NCI/ADR-RES ovarian 44.4%
active: OVCAR-8 ovarian 4.49%

COC(=O)C(C(=O)OC)C(Br)C(Br)C(Br)c1ccccc1 (stereo not drawn)
inactive: SN12C renal 97.9% | UO-31 renal 77.7% | ACHN renal 17.9% | A498 renal 116% | MOLT-4 leukemia 63.8% | RPMI-8226 leukemia 80.5% | OVCAR-8 ovarian 91.8% | OVCAR-5 ovarian 120% | OVCAR-4 ovarian 90.1% | SK-OV-3 ovarian 109% | IGROV1 ovarian 107% | OVCAR-3 ovarian 92.6% | NCI/ADR-RES ovarian 111%
active: CCRF-CEM leukemia -28.9% | SR leukemia -10%

O=C(Nc1cccc2[nH]c(C(F)(F)F)nc12)c1ccc(F)cc1
inactive: SN12C renal 81.8% | UO-31 renal 63% | TK-10 renal 113% | ACHN renal 82.7% | CAKI-1 renal 84% | A498 renal 19% | CCRF-CEM leukemia 51.7% | MOLT-4 leukemia 65.5% | SR leukemia 76.3% | RPMI-8226 leukemia 30.4% | OVCAR-8 ovarian 90.1% | OVCAR-5 ovarian 99.6% | OVCAR-4 ovarian 80.3% | SK-OV-3 ovarian 98.8% | IGROV1 ovarian 85.8% | OVCAR-3 ovarian 66% | HS 578T breast 77.3% | NCI/ADR-RES ovarian 92.1%
